Shown are actives, neighbours in structure and some others; about 16% of the full set was active somewhere.
miR-21 act: qHTS Assay for Modulators of miRNAs and/orActivators of miR-21 | HeLa miR-21 FLuc reporter, luciferase, 48 h | Potency, µM (top dose mostly 38.3 µM), for the others: at the top dose activity change, positive = activation, most hits filed as activators | 340,000 tested, under 10 active;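 note: % of control where 0% means no effect; miR-21 action dims this reporter so a rising signal means less miR-21 action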
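Luminescence from a firefly luciferase reporter carrying a miR-21 binding site downstream, stably expressed under a CMV promoter in HeLa cells that make miR-21 endogenously, reports miRNA modulation after 48 h compound exposure up to approximately 40uM final.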
TDP1 cell noCPT: qHTS for Inhibitors of human tyrosyl-DNA phosphodiesterase 1 (TDP1): qHTS in cells in absence of CPT. DT40 Tdp1-/- hTDP1 cells, no CPT, ATP luminescence, 48 h. Potency, µM (top dose mostly 46.2 µM), inactives show top-dose activity change, negative = growth inhibition, usual class: inhibitors. 420,000 compounds, 15% hits; note: potency is the fitted concentration of half-maximal effect; % is set by controls: 0 for no effect and ±100 for the full control effect; nearly all actives have a fitted effect of over 55% in size
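Camptothecin absent (DMSO only). Human TDP1-complemented DT40 knockout cells, 400 cells/well, 37 °C for minimum 48 hr; ATP measured via CellTiter-Glo, 30 min dark incubation, luminescence.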
TDP1 cell CPT: qHTS for Inhibitors of human tyrosyl-DNA phosphodiesterase 1 (TDP1): qHTS in cells in presence of CPT. chicken DT40 Tdp1-/-;hTDP1 cells + 20 nM CPT, ATP luminescence, 48 h. Potency, µM (top dose mostly 46.2 µM), without a hit: at the top dose activity change, negative = growth inhibition, usual class: inhibitors. 420,000 compounds, 12% hits; note: potency is the fitted concentration of half-maximal effect; % is set by controls: 0 for no effect and ±100 for the full control effect; nearly all actives have a fitted effect of over 55% in size
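Cell growth measured by CellTiter-Glo luminescence after a minimum 48 h, 37 C compound exposure with 20 nM CPT in Tdp1-knockout DT40 cells stably expressing hTDP1, seeded 400/well; qHTS titration format.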
TDP1 inh: qHTS Assay for Inhibitors of Tyrosyl-DNA Phosphodiesterase (TDP1); recombinant TDP1, AlphaScreen DNA substrate cleavage; Potency, µM (highest dose often 130 µM), without a hit: top-dose activity change, negative = inhibition, most hits filed as inhibitors; 350,000 compounds, 0.28% hits; Tyrosyl-DNA phosphodiesterase 1 (Homo sapiens), Q9NUW8; note: potency is the fitted concentration of half-maximal effect; % is set by controls: 0 for no effect and ±100 for the full control effect; nearly all actives have a fitted effect of over 40% in size
Target sequence (Q9NUW8 whole entry, looked up): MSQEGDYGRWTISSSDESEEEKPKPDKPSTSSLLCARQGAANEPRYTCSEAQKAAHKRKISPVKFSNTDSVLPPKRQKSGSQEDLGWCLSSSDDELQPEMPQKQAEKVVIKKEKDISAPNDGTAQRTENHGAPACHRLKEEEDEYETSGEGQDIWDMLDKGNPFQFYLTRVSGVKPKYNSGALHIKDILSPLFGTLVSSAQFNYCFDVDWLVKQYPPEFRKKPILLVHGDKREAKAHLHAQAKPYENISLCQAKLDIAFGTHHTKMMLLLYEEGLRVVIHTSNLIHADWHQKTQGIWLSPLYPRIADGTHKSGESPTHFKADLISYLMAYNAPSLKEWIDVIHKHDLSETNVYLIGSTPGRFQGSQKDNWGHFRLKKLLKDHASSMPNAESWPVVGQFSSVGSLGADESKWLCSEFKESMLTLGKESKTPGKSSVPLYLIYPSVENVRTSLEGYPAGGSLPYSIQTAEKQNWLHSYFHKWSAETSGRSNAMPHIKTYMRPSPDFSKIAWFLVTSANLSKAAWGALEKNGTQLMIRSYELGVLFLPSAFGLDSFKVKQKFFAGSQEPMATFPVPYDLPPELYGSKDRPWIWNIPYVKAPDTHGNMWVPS
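Tdp1 1 nM final; 15 min RT w/ cpd; substrate 15 nM, 5 min; beads 10 ug/ml, 10 min; AlphaScreen read. Neg ctrl: no enzyme.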
uPA generation: qHTS for Inhibitors of Cell Surface uPA Generation; cell surface uPA generation assay, qHTS; Potency, µM (titrated, usually from 38.3 µM), for the others: at the top dose activity change, negative = inhibition, hits mostly inhibitors; 330,000 compounds, 0.31% hits; AID 540303, 2011; active = well fitted inhibition curve with a large enough effect; inconclusive = small, poorly fitted or top-dose-only effect; inactive = no such curve, though single readings can be large or run the other way; tested in mouse RAW 264.7 cells; note: potency is the fitted concentration of half-maximal effect; % is set by controls: 0 for no effect and ±100 for the full control effect; nearly all actives have a fitted effect of over 55% in size
Numbers without * were called inactive; u = inconclusive; x = not tested or not shown; [ ] = remark or other dose. Unless noted, calls come from the whole dose curve; as a rule, active = well fitted curve in the direction sought with a large enough effect; inconclusive = small, poorly fitted or top-dose-only effect, or another doubt; inactive = no such curve, though single readings can be large; an effect the other way counts as inactive or inconclusive.

SMILES	miR-21 act	TDP1 cell noCPT	TDP1 cell CPT	TDP1 inh	uPA generation
N#CC1=C(N)N(c2ccccc2)C(c2ccccc2)C1(C#N)C#N (configuration not stated)	-29%	15µM*	16µM*	-6%	-4%
CSc1ccc(C2NC(=O)c3ccccc3N2)cc1 (configuration not stated)	x	16µM*	10µM*	x	-16%
COc1ccc(CCNC(=O)C/C(C)=N/NC(=O)COc2ccc(C)cc2Br)cc1OC	-7%	-16%	7%	x	-6%
CCOc1ccc(-c2cc(NC(=O)c3c(F)cccc3F)c(C(=O)O)s2)cc1	0%	21µM*	-25%	x	-3%
CC(=O)N1c2ccc(S(=O)(=O)NCCc3ccccc3)cc2CC1C (configuration not stated)	13%	12µM*	u	4%	4%
CN(C)S(=O)(=O)c1ccc(Cl)c(C(=O)OCC(=O)c2ccco2)c1	x	24%	4%	0%	7%
Cc1cccc(Cc2c(C)nc3c(-c4ccccc4)c(C)[nH]n3c2=O)c1	u	3.7µM*	5.8µM*	-1%	x
COc1ccc2[nH]c(O)c(N=NC(=O)Cc3cccs3)c2c1	-16%	u	u	5%	-28%
O=C(NCC1CC1)c1cccc2c1C(=O)c1ccc(-c3ccc(OC(F)(F)F)cc3)cc1S2(=O)=O	x	23µM*	13µM*	1%	14%
COc1ccc2nc(C)cc(NCc3cccc(C(F)(F)F)c3)c2c1	22%	13µM*	15µM*	10%	-10%
O=C(O)CCc1nn2c3ccccc3n(CC(=O)c3ccccc3)c2nc1=O	-3%	1%	-14%	7%	x
O=C(Cn1c(=O)oc2cc(S(=O)(=O)N3CCCCCC3)ccc21)Nc1cccc(C(F)(F)F)c1	-1%	9.2µM*	8.2µM*	-2%	x
CCOCCCn1c(=N)c(C(=O)NC2CCCCC2)cc2c(=O)n3ccccc3nc21	-1%	u	-5%	x	x
Cc1cccc(C(=O)N2CCc3cc(CNC(=O)c4cc5ccccc5[nH]4)ccc32)c1	15%	-8%	-18%	5%	x
Cc1nn2c(N3CCN(C)CC3)c3c(nc2c1-c1ccccc1)CCCC3	-1%	-25%	u	-1%	-15%
O=C(Nc1cccc(F)c1)/C(=C/c1ccco1)NC(=O)c1ccco1	-4%	2%	-14%	2%	-9%
N=c1c2c(-c3ccccc3)c(-c3ccccc3)n(Cc3ccco3)c2ncn1CCN1CCOCC1	8%	u	u	5%	x
CCNC(=O)C1(C)CCN(C(=O)c2cccc(OC(F)(F)F)c2)C1 (configuration not stated)	x	1%	-22%	x	x
Cc1c(C)n(Cc2ccccc2)c2ccc(C(=O)NCC(C)c3ccccc3)cc12 (configuration not stated)	-8%	u	u	8%	x
O=C(NCCC(=O)N(CCc1ccccc1)Cc1ccccc1)c1ccc([N+](=O)[O-])cc1	x	23µM*	u	4%	1%
Nc1ccc(-c2ccc(N)c([N+](=O)[O-])c2)cc1[N+](=O)[O-]	-42%	u	-10%	x	-7%
COc1cccc(NC(=O)NCCCCc2ccccc2)c1	-19%	-26%	-18%	0%	-9%
Cc1ccc2c(CN3CCN(c4ccc(Cl)cc4)CC3)cc(=O)oc2c1	7%	-26%	-22%	2%	x
COc1ccc2nc(/N=C/c3c(C)[nH]n(-c4ccc(C)cc4)c3=O)sc2c1	-31%	u	13µM*	6%	-4%
COc1ccc(-c2nc3ccc(C)cn3c2NCc2ccccc2)cc1SC1CCCCC1	x	23µM*	13µM*	x	3.2µM*
SMILES	miR-21 act	TDP1 cell noCPT	TDP1 cell CPT	TDP1 inh	uPA generation
CCN(C(=S)NC(=O)Cc1ccc(OC)cc1)c1ccccc1	x	-13%	-23%	x	6%
O=C(O)c1cc(N2C(=O)C=CC2=O)cc(N2C(=O)C=CC2=O)c1	x	0%	-2%	x	4%
CC(C)NS(=O)(=O)c1ccc(CCC(=O)Nc2cc(Cl)ccc2Oc2ccccc2)cc1	22%	23µM*	23µM*	6%	-8%
COc1ccc(Oc2nc3c(c(=O)n(Cc4ccc(Br)cc4)c(=O)n3C)n2C)cc1	-2%	u	-3%	0%	x
CCOC(=O)CNC(=S)n1cnc(N)n1	-2%	u	-16%	3%	-5%
Cc1nn(C)c(C(=O)NCc2ccc(Cl)cc2)c1Cl	14%	4.1µM*	4.1µM*	1%	-7%
COc1ccc(-c2nn3c(-c4cc(-c5ccccc5)n[nH]4)nnc3s2)cc1OC	x	4.5µM*	2.8µM*	0%	x
CC(C)CCNC(=O)Cn1cc(S(=O)(=O)Cc2ccc(F)cc2)c2ccccc21	2%	u	26µM*	0%	x
Cc1cc(N/N=C/c2ccc(Cl)cc2)nc(NCc2ccccc2)n1	0%	8.2µM*	21µM*	8%	-3%
Cc1ccnc(NC2c3ccccc3C(=O)N2Cc2ccccc2Cl)c1 (configuration not stated)	-11%	26µM*	u	8%	u
COC(=O)C(C)Sc1nc2c(cnn2-c2ccccc2)c(=O)[nH]1 (configuration not stated)	3%	u	-13%	-7%	-1%
CCn1cc(C(=O)NCCc2ccc(Cl)cc2)c(=O)c2cc(S(=O)(=O)N(C)C)ccc21	1%	6%	3%	x	6%
CNC1C(OC2C(O[C@@H]3C(O)C(O)[C@@H](N=C(N)N)C(O)C3N=C(N)N)OC(C)[C@@]2(O)CO)OC(CO)C(O)C1O (some centres not stated)	x	x	x	7%	x
COc1ccc(-c2sc3cc(OC)c(OC)cc3c2-c2ccc(O)cc2)cc1	x	u	u	5%	-26%
O=C(CN1C(=O)C2C3C=CC(C3)C2C1=O)Nc1ccc(S(=O)(=O)Nc2nccs2)cc1 (configuration not stated)	0%	43%	4%	x	16%
Cc1ccc(C)c(NC(=S)NC(NC(=O)Cc2ccccc2)C(Cl)(Cl)Cl)c1 (configuration not stated)	-2%	-22%	-2%	2%	-3%
COc1ccc(C(=O)NNC(=O)c2cccc3ccccc23)cc1	x	2%	-6%	x	-1%
N[C@H](Cc1c[nH]c2ccccc12)C(=O)O	x	-13%	-23%	6%	x

Compound activity (PubChem BioAssay)
